Experimental data taken from publication PMC4336329 (PLoS ONE, 2015).
About 14,000 (4.5%) of roughly 310,000 compounds showed an effect of 50% or more. Effects have a minus sign here. This excerpt belongs to a sample that is enriched for strong results.

biological target: human ether-à-go-go-related gene (hERG) potassium channel (human, UniProt Q12809); assay: primary screen, population patch clamp on CHO cells stably expressing hERG; higher = less effect of the substance
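Further: peak tail current of the secondary pulse compared with the same well before compound.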

human ether-à-go-go-related gene (hERG) potassium channel, sequence (Q12809 whole entry, looked up): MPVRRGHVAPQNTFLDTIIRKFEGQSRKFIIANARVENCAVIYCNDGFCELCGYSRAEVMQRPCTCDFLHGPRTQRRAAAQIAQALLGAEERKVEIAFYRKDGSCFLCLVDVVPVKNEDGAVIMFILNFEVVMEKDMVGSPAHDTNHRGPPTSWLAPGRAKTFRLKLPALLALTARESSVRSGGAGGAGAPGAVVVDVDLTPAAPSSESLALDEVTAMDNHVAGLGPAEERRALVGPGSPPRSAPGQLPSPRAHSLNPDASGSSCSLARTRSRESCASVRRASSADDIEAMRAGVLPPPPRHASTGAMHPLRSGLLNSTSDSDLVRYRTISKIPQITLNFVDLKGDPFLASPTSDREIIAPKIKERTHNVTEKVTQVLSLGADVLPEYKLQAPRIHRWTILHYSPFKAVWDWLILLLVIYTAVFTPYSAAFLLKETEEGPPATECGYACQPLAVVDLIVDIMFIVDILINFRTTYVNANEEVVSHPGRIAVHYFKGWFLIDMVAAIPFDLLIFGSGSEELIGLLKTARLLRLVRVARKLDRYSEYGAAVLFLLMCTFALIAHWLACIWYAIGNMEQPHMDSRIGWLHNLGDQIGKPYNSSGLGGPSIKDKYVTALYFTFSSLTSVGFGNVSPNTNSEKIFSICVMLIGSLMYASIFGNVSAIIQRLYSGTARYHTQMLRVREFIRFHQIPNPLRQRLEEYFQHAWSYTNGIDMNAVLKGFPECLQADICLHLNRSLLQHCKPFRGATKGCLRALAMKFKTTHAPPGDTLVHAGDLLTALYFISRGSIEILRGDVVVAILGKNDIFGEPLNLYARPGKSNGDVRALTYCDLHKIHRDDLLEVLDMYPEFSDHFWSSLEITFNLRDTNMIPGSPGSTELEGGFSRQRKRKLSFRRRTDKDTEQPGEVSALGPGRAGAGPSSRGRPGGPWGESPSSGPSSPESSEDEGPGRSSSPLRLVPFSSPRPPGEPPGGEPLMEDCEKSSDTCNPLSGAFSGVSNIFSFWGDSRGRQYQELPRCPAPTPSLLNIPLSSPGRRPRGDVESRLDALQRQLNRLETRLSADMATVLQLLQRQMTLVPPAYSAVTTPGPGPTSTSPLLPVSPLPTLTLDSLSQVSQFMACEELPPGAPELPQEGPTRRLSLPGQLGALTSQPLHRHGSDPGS

SMILES	hERG current change (%, negative = inhibition) at 10uM
CCOc1ccc(NC(=S)Nc2ccc(OCc3ccccc3)cc2)cc1	4.64%
Cn1c(SCc2nnc(-c3ccc(F)cc3)o2)nnc1C1COc2ccccc2O1 (stereo not shown)	-60.9%
O=C(c1ccc([N+](=O)[O-])cc1)N1CCN(C2=NS(=O)(=O)c3ccccc32)CC1	-46.2%
COc1ccc(CC(=O)N2CCN(c3ccccn3)CC2)cc1OC	8.9%
O=C(CN1CCN(Cc2ccccc2)CC1)Nc1cccc(C(F)(F)F)c1	-71.6%
Cc1cc(C)n2nc(CCc3ccccc3)nc2n1	-12.8%
COc1ccccc1N1CCN(C(=O)CCNS(=O)(=O)c2ccc(Br)s2)CC1	-31.3%
CCOc1ccc2nc(N3CCCC(C(=O)NCCCN4CCOCC4)C3)sc2c1 (stereo not shown)	-19.6%
Cn1c(N2CCCC2)nc2c1c(=O)n(Cc1cccc(F)c1)c(=O)n2C	-19.6%
CC(C)CCN1C(=O)c2ccc(C(=O)NCC3CCCO3)cc2C1=O (stereo not shown)	-8.48%
CCC1C(=O)NCCN1C(=O)c1cccc(OC2CCN(S(=O)(=O)N(C)C)CC2)c1 (stereo not shown)	14%
Oc1ccc(/C=N/Nc2nc(N3CCCC3)nc(N3CCCC3)n2)cc1O	2.71%
O=C(C[n+]1ccccc1)N/N=C/c1ccccc1[N+](=O)[O-].[Cl-]	40.2%
COc1ccc(-c2cn[nH]c2-c2ccc(OCC(=O)NN)cc2O)cc1OC	18.3%
CSc1ncccc1C(=O)N1CCCC(N2CCN(c3ccccc3F)CC2)C1 (stereo not shown)	-12.4%
O=C(CCCNC(=O)/C(=C\c1ccc(F)cc1)NC(=O)c1ccccc1)OCc1ccccc1	-77.1%
CCNC(=S)N(CCc1cccc(C)c1)Cc1cc2cc(OC)c(OC)cc2[nH]c1=O	-22.4%
CCCOc1ccc(NC(=O)CC2C(=O)N(CC)C(=S)N2CCCN2CCN(Cc3ccccc3)CC2)cc1 (stereo not shown)	-50.5%
O=C(NCCc1ccccc1)C1CCN(C(=O)c2ccc(F)cc2)CC1	-2.25%
Nc1sc(-c2ccccc2)c(Cc2ccccc2)c1C(=O)O	-2.59%
CN(C)CCNC(=O)C(=O)Nc1ccc2c(c1)N(S(=O)(=O)c1cccs1)CCC2	-2.98%
CCC1CCCCN1CCCNC(=O)c1cn(C)c2ccc(S(=O)(=O)N(C)C3CCCCC3)cc2c1=O (stereo not shown)	-62.8%
CCOCCCn1c(=N)c(C(=O)NCCN2CCOCC2)cc2c(=O)n3cccc(C)c3nc21	-53.6%
Nc1c(C(=O)c2ccccc2)sc2nsc(SCCN3CCCC3)c12	-38.2%
CN(C)c1cccc(NC2=CC(=[N+]3CCOCC3)CC(C)(C)C2)c1.[I-]	-65.6%
CCCc1cc(N2CCCC2)n2nc(C)c(-c3ccccc3)c2n1	8.36%
Cc1cc(OC(=O)CCCNC(=O)OC(C)(C)C)c2c3c(c(=O)oc2c1)CCC3	-9.18%
COc1ccc(S(=O)(=O)N2CCCN(CC(=O)Nc3ccc4c(c3)OCO4)CC2)cc1	-61.5%

SMILES	hERG current change (%, negative = inhibition) at 10uM
Cc1cc(NC(=O)CN2CCCC(C)C2)no1.O=C(O)C(=O)O (stereo not shown)	10.7%
O=C(NNC(=S)NCc1ccco1)c1ccc(Cl)s1	14.5%
Cl.N=c1ccn(Cc2cccc(Cl)c2)cc1	2.03%
Cc1ccc(S(=O)(=O)N(C)CCCC(=O)Nc2cccc3ccccc23)cc1	-28.1%
O=C(NCCN1CCCCC1)c1ccco1	7.02%
Cc1ccc(NC(=S)N(C)C)cc1C	-4.6%
NC(=O)c1ccccc1NC(=O)CN1CCN(Cc2ccc(Cl)cc2Cl)CC1	-76.1%
Cc1ccc2c(c1)NCC(C(=O)NC1CCC(C)CC1)O2 (stereo not shown)	6.16%
NC(=O)CCCn1c(C(=O)c2cc(Cl)c(N)c(Cl)c2)c2ccc([N+](=O)[O-])cc2[n+]1[O-]	-30.9%
O=C(Nc1nnc(SCc2ccccc2Cl)s1)c1cccc([N+](=O)[O-])c1	-3.26%
CCn1nc(C)cc1C(=O)N1CCCC(N2CCN(c3cccc(Cl)c3)CC2)C1 (stereo not shown)	-35%
Cc1ccc(SCCOCCN2CC(C)OC(C)C2)cc1.Cl (stereo not shown)	-12.4%
CCC(=O)N1CCN(c2ccc(OC)cc2[N+](=O)[O-])CC1	-19.5%
Cc1cc(NC(=O)CN2CCN(C/C=C/c3ccccc3)CC2)c([N+](=O)[O-])cc1C	-12%
O=C(CCNC(=O)c1ccc(Br)cc1)Nc1cccc(S(=O)(=O)N2CCCCC2)c1	-36.1%
O=Cc1c(Cl)cccc1Cl	13.9%
Cc1nc2cc(-c3ccc(Cl)cc3)nn2c(C)c1CCC(=O)NCc1ccco1	-41.9%
C/C=C/c1ccc(OCCOCCNCc2ccccc2)c(OC)c1.O=C(O)C(=O)O	-37%
COc1cccc(C(=O)NNS(=O)(=O)c2ccc(F)cc2)c1	9.31%
O=C(CNC(=O)/C(=C\c1ccc(F)cc1)NC(=O)c1ccccc1)OCc1ccccc1	-80.7%
CC(Oc1ccc(Br)cc1)C(=O)NC1CCCCCC1 (stereo not shown)	-12.4%
CCOc1ccc(-c2cc(C(=O)NCCCn3ccnc3)c3cc(Br)ccc3n2)cc1	7.06%
COC(=O)c1nnn(-c2ccccc2)c1N	-7.91%
CN1C(=O)C(CC(=O)Nc2ccc(F)cc2)N(NC(=O)c2cccc(F)c2)C1=S (stereo not shown)	-3.79%
CCCc1[nH]n(-c2nc3ccccc3s2)c(=O)c1C=NCCN1CCOCC1	-34.5%
CC1CCN(C(=O)CCc2nnc(-c3ccccc3)o2)CC1	-5.83%
COC(=O)c1cc(S(=O)(=O)NCc2ccccc2Cl)c[nH]1	17.1%
